Compounds without any hit were thinned out: in the full panel of roughly 83,000, 20% have a hit.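 Single-dose data. Exposure time 48 hours. Values below 10 considered active.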 Values without a mark were called inactive. The source made the active and inactive calls.

The test deals with SK-MEL-2 melanoma. Briefly: NCI-60 one-dose screen, 48 h (100 = growth as untreated, 0 = no growth, -100 = all killed). The note with it: 10 µM unless noted.
Turning to `CC(=O)OC[C@]12CC[C@@H]([C@@H](C)c3nnc(-c4ccncc4)o3)[C@@H]1[C@H]1CC[C@@H]3[C@@]4(C)CC[C@H](OC(C)=O)C(C)(C)[C@@H]4CC[C@@]3(C)[C@]1(C)CC2`, the growth is 82.3%.
Take `CCN(CC)c1ccc(/C=N/NC(=O)Cc2ccc(Nc3ccnc(C(F)(F)F)c3)cc2)c(O)c1`: the growth is 56.1%.
With `Cc1cc2c(cc1C)N(C(=O)CCl)CC(=O)N2`, the growth was 63.2%.
Take `C#CC#CC#CC#CC#CC#CC#CC#CC[C@@H]1OC[C@@H](COC(=O)O[C@@H](C(=O)O[C@H]2C[C@@]3(O)[C@@H](OC(=O)c4ccccc4)[C@@H]4[C@]5(OC(C)=O)CO[C@@H]5C[C@H](O)[C@@]4(C)C(=O)[C@H](OC(C)=O)C(=C2C)C3(C)C)[C@@H](NC(=O)c2ccccc2)c2ccccc2)O1`: the growth is 105%.
For the compound `CCN1C(=O)N(CC)C2C1NN=c1s/c(=C\c3cnc(C)n3C)c(=O)n12` (centres undefined), the growth was 39.2%.
For `C/C=C(\C)C(=O)N[C@H]1C(O)C[C@]2(C)C3CC[C@@]4(C)C(CC[C@@H]4C(C)N(C)C)C3CCC2C1O` (some centres undefined) the value was 117%; for `C#Cc1cccc(Nc2nc(C)nc3cc(NC(=O)CCl)ccc23)c1`, -69.8% (active).
For the compound `CSc1nn2c(-c3ccc4ccccc4c3)ccnc2c1C#N`, the growth was -7.77% (active).
For the compound `CCN(CC)CCCOc1ccc2ncnc(Nc3ccc(Oc4cccc(C(F)(F)F)c4)c(Cl)c3)c2c1`, the growth was -14.7% (active).
For the compound `O=C1/C(=C\c2ccccn2)c2ccccc2N1c1c(Cl)cccc1Cl`, the growth was 48.8%.
`CCOC(=O)c1c(C)c2c(n1Cc1ccccc1)CSCC2=O`: the growth was -14.5% [100 µM] (active).
For the compound `O=C(CN1CCN(c2cc3c(cc2F)c(=O)c(C(=O)O)cn3C2CC2)CC1)N/N=C/c1ccco1`, the growth was 105%.
`Clc1ccc(-c2cc(-c3ccccc3)nc(NCCNc3ccnc4cc(Cl)ccc34)n2)cc1`: the growth was 78.8%.
Consider `N#C/C(=C\C=C\c1ccc(-c2cc(Cl)ccc2Cl)o1)c1nc2ccccc2s1`, for which the growth was 104%.
As to `COc1cc(OC)c(C(=O)C(CN(C)C)CN(C)C)cc1OC`, the growth is 105%.
On to `CCn1cc(CNc2ccc(C(=O)Nc3cc4cc(OC)c(OC)cc4c(C)n3)cc2)cn1`, for which the growth is 38.7%.
Regarding `N#Cc1c(-c2ccccc2)nc(SCc2nnc(-c3ccc(Cl)cc3)o2)[nH]c1=O`, the growth was 80.4%.
Regarding `O=P(O)(O)OCC1OC(n2cnc3c(NCc4ccco4)ncnc32)C(O)C1O` (centres undefined), the growth is 89.2%.
As to `CCN(CC)CCCN1C(=O)c2c(c(C)c3c(oc4ccc(O)cc43)c2C)C1=O`, the growth is 94.7%.
For `O=[N+]([O-])c1ccc(-c2cn3nc(-c4c[nH]c5ccccc45)sc3n2)cc1`, the growth was 109%.
`Cc1nc2ccccc2c(/C=C/c2ccccc2)c1C(=O)/C=C/c1ccccc1`: the growth is 27%.
Turning to `O=C1Nc2c(C(=O)O)cccc2/C1=N/c1n[nH]c(=S)s1`, the growth is 98.8%.
For `CC(=O)Oc1ccc(OC(C)=O)c2ccccc12`, the growth is 113%.
Regarding `COC(=O)/C=C1/SC(=Nc2ccc([N+](=O)[O-])cc2)N(CCc2c[nH]c3ccc(O)cc23)C1=O`, the growth was 39.7%.
Consider `[2H]C([2H])([2H])Oc1ccc(F)cc1/C=C/C(=O)/C=C(/C=C/c1cc(F)ccc1OC([2H])([2H])[2H])OB(F)F`, for which the growth was 94.2%.
As to `Nc1c(C(=O)Nc2cccc(Cl)c2)sc2nc3c(cc12)CCCC3`, the growth was 86.6%.
`NS(=O)(=O)c1ccc(C(=O)NN2C(=O)c3c(Br)c(Br)c(Br)c(Br)c3C2=O)cc1`: the growth was 99%.
In the case of `Cc1c(Cl)cccc1C(=O)Nc1nc2c(s1)CN(C(=O)c1ccc(C(F)(F)F)cc1)CC2`, the growth was 49.9%.
For the compound `CCCCCN(CCCCC)CC(O)c1cc(C)c2ccc3cc(C(C)C)ccc3c2c1` (centres undefined), the growth was 82.6%.
As to `CCC1S/C(=N\N=C(\C)c2cc3cc(Cl)ccc3o2)N(c2ccccc2)C1=O` (centres undefined), the growth was 299%.
For `CN1C(=O)/C(=C/c2ccc(C(=O)Nc3ncc(Cc4cccc(Cl)c4)s3)cc2)SC1=S`, the growth was 91.7%.
On to `O=C(NCc1cccc(CNC(=O)Nc2nc3ccccc3[nH]2)c1)Nc1nc2ccccc2[nH]1`, for which the growth was -11.8% (active).
Consider `COc1ccc(Cn2cc3c(c2-c2ccccc2)CCc2cnoc2-3)cc1`, for which the growth was 64.6%.
Turning to `Cc1ccc(CNc2c3ccccc3nc3ccccc23)cc1`, the growth was 42.7%.

For the origin of these results see PubChem BioAssay (NCI).
